In test [1] the target is Estrogen receptor (Homo sapiens) (UniProt P03372). Description: qHTS assay for small molecule antagonists of estrogen receptor alpha signaling (AID 588513; active = well fitted curve in the direction sought with a large enough effect in the signal ratio, with a control signal flat, not every such curve was filed as active; the % refers to the signal ratio; note: % is set by controls: 0 for no effect and ±100 for the full control effect). An outline of the steps: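 ER-alpha-UAS-bla GripTite HEK 293 cells in 2% charcoal/dextran-treated FBS medium; compounds titrated (1:2, duplicate), then stimulated with 0.5 nM 17-beta-estradiol for 18 h at 37C. CCF4 beta-lactamase fluorescence; Hill-fit IC50 and efficacy.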
Chain of Estrogen receptor (Homo sapiens) (P03372 whole entry, looked up): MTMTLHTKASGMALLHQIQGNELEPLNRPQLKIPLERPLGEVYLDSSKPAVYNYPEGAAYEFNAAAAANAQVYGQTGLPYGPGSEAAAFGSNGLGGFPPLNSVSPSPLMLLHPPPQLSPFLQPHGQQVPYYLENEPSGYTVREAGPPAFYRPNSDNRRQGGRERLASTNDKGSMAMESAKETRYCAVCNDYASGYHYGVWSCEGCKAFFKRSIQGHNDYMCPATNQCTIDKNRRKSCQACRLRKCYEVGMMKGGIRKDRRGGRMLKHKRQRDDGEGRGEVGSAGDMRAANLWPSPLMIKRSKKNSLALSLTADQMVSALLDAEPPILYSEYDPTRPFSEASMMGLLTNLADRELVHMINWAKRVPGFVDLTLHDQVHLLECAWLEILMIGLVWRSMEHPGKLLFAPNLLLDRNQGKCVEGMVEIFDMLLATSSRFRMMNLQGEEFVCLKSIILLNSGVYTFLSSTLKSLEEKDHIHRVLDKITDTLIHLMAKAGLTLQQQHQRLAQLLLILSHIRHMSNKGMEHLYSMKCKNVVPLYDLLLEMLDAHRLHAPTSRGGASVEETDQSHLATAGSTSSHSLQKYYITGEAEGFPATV
A general note: qHTS replaces the single test concentration by a dilution series.

For test [2] the target is unchanged. Description: qHTS assay for small molecule agonists of estrogen receptor alpha signaling (AID 588514).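 Note: 0% = vehicle only and 100% = reference agonist; nearly all actives have a fitted effect of over 70% in size.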 Put shortly: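 Reporter-gene assay. […] controls beta-lactamase in HEK 293 GripTite cells; after 18 hrs with compound, CCF4 substrate is added for 2 hrs and fluorescence is read.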
A short description of test [3]: qHTS assay for small molecule antagonists of peroxisome proliferator-activated receptor delta signaling (AID 588535).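 Note: cells co-treated with a PPAR-delta agonist as stimulator during compound exposure.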 The settings on record: HEK293T PPARd-UAS-bla, beta-lactamase FRET ratio, 18 h; 460 nm channel. Put shortly: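 Cell-based beta-lactamase assay in antagonist mode: 4000 HEK293T PPAR-delta-UAS-bla cells per well, 5 hr preincubation then 18 hr compound incubation at 37 C. IC50 obtained by Hill equation fitting.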

The target of test [4] is Peroxisome proliferator-activated receptor gamma (Homo sapiens) (UniProt P37231). The test can be described thus: qHTS assay for small molecule agonists of peroxisome proliferator-activated receptor gamma signaling (AID 588536; active = well fitted curve in the direction sought with a large enough effect in the signal ratio, with a control signal flat, not every such curve was filed as active; the % refers to the signal ratio;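 note: 0% = DMSO basal wells and 100% = rosiglitazone at 2 µM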). An outline of the steps: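 GeneBLAzer PPAR-gamma-UAS-bla HEK293 cells in 1% charcoal/dextran-treated FBS medium were treated 16 h at 37 C with compounds. Beta-lactamase activity was read by CCF4 ratio (460/530 nm). Response was normalized to 2 uM rosiglitazone (100%) and DMSO, then Hill-fitted for EC50 and efficacy.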
Chain of Peroxisome proliferator-activated receptor gamma (Homo sapiens) (P37231 whole entry, looked up): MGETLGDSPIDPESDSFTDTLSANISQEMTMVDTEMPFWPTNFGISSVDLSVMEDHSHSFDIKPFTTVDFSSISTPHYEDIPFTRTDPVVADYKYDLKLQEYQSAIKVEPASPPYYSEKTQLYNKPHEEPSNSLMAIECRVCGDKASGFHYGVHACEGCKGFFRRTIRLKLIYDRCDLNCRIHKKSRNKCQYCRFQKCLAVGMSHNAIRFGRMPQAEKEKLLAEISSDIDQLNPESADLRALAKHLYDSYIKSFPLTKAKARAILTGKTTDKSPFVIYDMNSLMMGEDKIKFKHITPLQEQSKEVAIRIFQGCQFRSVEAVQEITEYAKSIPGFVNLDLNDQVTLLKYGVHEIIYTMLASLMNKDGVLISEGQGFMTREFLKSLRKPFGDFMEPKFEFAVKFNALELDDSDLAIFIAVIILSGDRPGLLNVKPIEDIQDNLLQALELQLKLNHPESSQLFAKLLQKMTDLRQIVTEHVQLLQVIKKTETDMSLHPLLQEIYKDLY

For test [5] the target is unchanged. Description: qHTS assay for small molecule antagonists of peroxisome proliferator-activated receptor gamma signaling (AID 588537; active = well fitted inhibition curve with a large enough effect in the signal ratio, with a control signal flat, not every such curve was filed as active; the % refers to the signal ratio;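 note: reporter cells co-stimulated with 50 nM rosiglitazone agonist during compound treatment; % of control where 0% means no effect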). Put shortly: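 Inhibitors of agonist-stimulated UAS-bla reporter activity were sought in HEK293 cells; rosiglitazone (50 nM) defined full signal and DMSO baseline. Curves fitted to Hill model gave IC50 and efficacy.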
Test [6] has as its target Vitamin D3 receptor (Homo sapiens) (UniProt P11473). Description: qHTS assay for small molecule antagonists of vitamin D receptor signaling (AID 588541).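 Note: receptor activated by calcitriol during compound treatment; series mostly up to about 77 µM; % is set by controls: 0 for no effect and ±100 for the full control effect.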 An outline of the steps: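 Antagonist-mode beta-lactamase reporter assay: HEK293T VDR-UAS-bla cells were exposed to titrated compound alongside 1-alpha,25-dihydroxyvitamin D3 at 3 nM final for 16 h. Values were normalized to the 50 nM agonist control and DMSO basal, with IC50 and efficacy from Hill equation fits.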

For test [7] the target is unchanged. The test can be described thus: qHTS assay for small molecule agonists of vitamin D receptor signaling (AID 588543).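 Note: 0% = DMSO basal and 100% = reference agonist control.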 Put shortly:
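VDR-UAS-bla HEK293T cells, 2000/well, 2% charcoal-stripped FBS; compound titration 16 h at 37 C; CCF4 beta-lactamase ratio read. Normalized to 50 nM 1-alpha,25-dihydroxyvitamin D3 (100%) and DMSO; Hill fit gives EC50, efficacy.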

Test [8] can be described thus: qHTS assay for small molecule agonists of retinoid X receptor alpha signaling (AID 588544).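 For activation: 0% = DMSO basal wells and 100% = reference agonist.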 As to conditions: HEK293T RXRa-UAS-bla, beta-lactamase reporter, 18 h; 530 nm emission.
Test [9] addresses Thyroid hormone receptor beta (Homo sapiens) (UniProt P10828). The test can be described thus: qHTS assay for small molecule agonists of thyroid hormone receptor beta signaling (AID 588545).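 Note: 0% = DMSO only and 100% = 10 nM T3.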 An outline of the steps:
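Beta-lactamase reporter activity under TR response element control is measured in HEK 293 cells after 18 hrs compound exposure. Signal is ratiometric CCF4 fluorescence, 460/530 nm.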

A short description of test [10]: qHTS assay for small molecule antagonists of retinoid X receptor alpha signaling (AID 588546; active = well fitted inhibition curve with a large enough effect in the signal ratio, with a control signal flat, not every such curve was filed as active; the % refers to the signal ratio;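 note: cells stimulated with 9-cis-retinoic acid as agonist; % is set by controls: 0 for no effect and ±100 for the full control effect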). As to conditions: HEK293T RXRa-UAS-bla, beta-lactamase ratio, antagonist mode; measured here: W530 green channel, cytotoxicity proxy. Put shortly: (§1)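 Beta-lactamase reporter inhibition, read as CCF4 fluorescence ratio (ex 405, em 460/530 nm) after 2 h at RT. HEK293T UAS-bla cells, 2500/well, were stimulated with 9-cis-RA at 500 or 100 nM final alongside test compound for 18 h at 37 C.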

The target in test [11] is Retinoic acid receptor RXR-alpha (Homo sapiens) (UniProt P19793). Described as above. As to conditions: HEK293T RXRa-UAS-bla, beta-lactamase ratio, antagonist mode. An outline of the steps: as §1
Chain of Retinoic acid receptor RXR-alpha (Homo sapiens) (P19793 whole entry, looked up): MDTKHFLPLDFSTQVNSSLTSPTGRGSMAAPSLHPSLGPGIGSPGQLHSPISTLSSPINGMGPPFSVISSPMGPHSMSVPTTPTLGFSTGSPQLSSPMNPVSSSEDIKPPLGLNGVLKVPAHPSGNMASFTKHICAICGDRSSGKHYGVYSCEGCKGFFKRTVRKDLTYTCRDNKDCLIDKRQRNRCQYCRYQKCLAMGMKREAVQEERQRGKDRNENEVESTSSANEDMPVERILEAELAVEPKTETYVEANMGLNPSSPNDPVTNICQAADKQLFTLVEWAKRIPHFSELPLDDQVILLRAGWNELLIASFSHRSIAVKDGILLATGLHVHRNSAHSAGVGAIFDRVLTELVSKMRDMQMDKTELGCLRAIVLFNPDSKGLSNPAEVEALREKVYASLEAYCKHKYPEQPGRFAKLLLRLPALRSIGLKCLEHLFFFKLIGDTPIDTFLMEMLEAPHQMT
The nature of test [12]: qHTS assay for small molecule activators of the nuclear factor-kappa B (NF-kB) signaling pathway (AID 651749; active = well fitted activation curve with a large enough effect in the signal ratio; the % refers to the signal ratio; note: series mostly up to about 77 µM; % of control where 0% means no effect). As to conditions: NF-kB-bla ME-180 cells, beta-lactamase FRET ratio, 16 h; activation: stronger effect = higher value. An outline of the steps:
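Stably transfected ME-180 line; NF-kB response element upstream of beta-lactamase. Treatment: compound or DMSO, 16 hr. Detection: fluorescent FRET substrate.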

Test [13] is described as follows: qHTS assay for environmental chemicals that activate the Aryl hydrocarbon Receptor (AhR) signaling pathway (AID 651777; active = well fitted curve in the direction sought with a large enough effect; an effect the other way counts as inactive or inconclusive; note: % of control where 0% means no effect; nearly all actives have a fitted effect of over 15% in size). As to conditions: 1A2-DRE human hepatoma cells, luciferase, 24 h; activation: stronger effect = higher value. Put shortly: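 Human hepatoma 1A2-DRE cells, stably carrying a dioxin response element and CYP1A2 promoter driving luciferase, were exposed to compounds for 24 hr at 37 C and 5% CO2. Luciferase signal was then read after 30 min One-Glo at room temperature.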

Test [14] has as its target Peroxisome proliferator-activated receptor alpha (Homo sapiens) (UniProt Q07869). The test can be described thus: qHTS assay for small molecule agonists of the peroxisome proliferator-activated receptor alpha (PPARalpha) signaling pathway (AID 651778; active = well fitted curve in the direction sought with a large enough effect; an effect the other way counts as inactive or inconclusive; note: % of control where 0% means no effect). The settings on record: PathHunter PPARalpha complementation, chemiluminescence, 6 h; max response: stronger effect = higher value. Put shortly:
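Chemiluminescence from complemented enzyme reported PPARalpha activation in cells after 6 hr of compound treatment at 37 C. The detection reagent was incubated for 60 min at room temperature, and compounds were scored as agonists.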

A short description of test [15]: qHTS assay for small molecule agonists of the antioxidant response element (ARE) signaling pathway measured by Nrf2-dependant transcriptional activity - cell viability counter screen (AID 720653; active = well fitted curve in the direction sought with a large enough effect in the repeat runs; an effect the other way counts as inactive or inconclusive; note: % is set by controls: 0 for no effect and ±100 for the full control effect). The settings on record: ARE-bla HepG2 viability, CellTiter-Glo ATP luminescence, 16 h; max response: stronger effect = lower value. An outline of the steps: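 Cytotoxicity counter screen: intracellular ATP quantified by CellTiter-Glo luminescence in the same ARE-bla HepG2 plates, after 16 h compound exposure and a 2 h beta-lactamase substrate step.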

Test [16] is described as follows: qHTS assay for cell viability of HEK293 cells (AID 743288; active = well fitted curve in the direction sought with a large enough effect; an effect the other way counts as inactive or inconclusive; note: % is set by controls: 0 for no effect and ±100 for the full control effect; nearly all actives have a fitted effect of over 50% in size). The settings on record: ATP luminescence (CellTiter-Glo), 18 h; max response: stronger effect = lower value. Put shortly:
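Parental HEK293 cells, 2,000 per well, preincubated at least 5 h at 37 C, then exposed to compounds in DMSO for 18 h at 37 C. Viability by CellTiter-Glo ATP luminescence after 30 min at room temperature.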

The nature of test [17]: qHTS assay for cell viability of the p53RE-bla HCT-116 cell line (AID 743292; active = well fitted curve in the direction sought with a large enough effect; an effect the other way counts as inactive or inconclusive; note: % is set by controls: 0 for no effect and ±100 for the full control effect; nearly all actives have a fitted effect of over 55% in size). An outline of the steps: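 CellSensor p53RE-bla HCT-116 cells, 4,000/well, preincubated 5 h at 37 C, then exposed to compounds in DMSO for 16 h at 37 C. Viability read as CellTiter-Glo luminescence (intracellular ATP) after 30 min at room temperature.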
Test [18] deals with Nuclear receptor subfamily 1 group I member 2 (Rattus norvegicus) (UniProt Q9R1A7). The test can be described thus: qHTS assay for small molecule activators of the rat pregnane X receptor (rPXR) signaling pathway (AID 651751; call rule not given here; note: 0% is about no effect). As to conditions: rPXR reporter cells, luciferase (One-Glo), 24 h.
Chain of Nuclear receptor subfamily 1 group I member 2 (Rattus norvegicus) (Q9R1A7 whole entry, looked up): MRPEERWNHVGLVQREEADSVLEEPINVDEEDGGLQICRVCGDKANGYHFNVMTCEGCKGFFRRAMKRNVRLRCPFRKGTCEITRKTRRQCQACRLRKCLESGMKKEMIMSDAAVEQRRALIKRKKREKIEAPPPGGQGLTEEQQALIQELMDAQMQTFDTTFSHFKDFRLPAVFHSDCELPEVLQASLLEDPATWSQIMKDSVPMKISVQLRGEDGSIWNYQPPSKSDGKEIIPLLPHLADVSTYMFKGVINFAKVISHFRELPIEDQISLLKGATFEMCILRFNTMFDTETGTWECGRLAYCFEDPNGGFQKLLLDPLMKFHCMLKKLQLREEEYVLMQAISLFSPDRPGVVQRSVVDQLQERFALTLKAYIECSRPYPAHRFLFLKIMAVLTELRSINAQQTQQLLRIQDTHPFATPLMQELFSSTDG
Test [19] is described as follows: qHTS assay for small molecule activators of the human pregnane X receptor (PXR) signaling pathway (AID 720659; call rule not given here; note: 0% is about no effect).
Test [20] has as its target Retinoic acid receptor RXR-alpha (Homo sapiens) (UniProt P19793). Description: qHTS assay for small molecule agonists of retinoid X receptor alpha signaling (AID 588544).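 For activation: 0% = DMSO basal wells and 100% = reference agonist.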

Results on six compounds are retold here after PubChem BioAssay (NCATS).

Inconclusive results are not listed. Activity calls are given as the source filed them. Unless noted, calls come from the whole dose curve.

Chain of Vitamin D3 receptor (Homo sapiens) (P11473 whole entry, looked up): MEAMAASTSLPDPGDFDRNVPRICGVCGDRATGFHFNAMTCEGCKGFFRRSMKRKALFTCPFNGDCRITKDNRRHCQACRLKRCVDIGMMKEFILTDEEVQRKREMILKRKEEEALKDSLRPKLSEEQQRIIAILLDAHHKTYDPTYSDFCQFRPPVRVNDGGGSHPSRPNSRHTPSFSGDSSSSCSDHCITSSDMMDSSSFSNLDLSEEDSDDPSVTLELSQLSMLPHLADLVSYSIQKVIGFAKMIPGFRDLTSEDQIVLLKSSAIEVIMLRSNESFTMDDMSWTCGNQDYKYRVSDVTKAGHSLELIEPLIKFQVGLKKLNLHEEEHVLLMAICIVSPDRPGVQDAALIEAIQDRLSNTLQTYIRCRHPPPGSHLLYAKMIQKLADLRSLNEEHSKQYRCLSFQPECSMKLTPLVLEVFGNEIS
Chain of Peroxisome proliferator-activated receptor alpha (Homo sapiens) (Q07869 whole entry, looked up): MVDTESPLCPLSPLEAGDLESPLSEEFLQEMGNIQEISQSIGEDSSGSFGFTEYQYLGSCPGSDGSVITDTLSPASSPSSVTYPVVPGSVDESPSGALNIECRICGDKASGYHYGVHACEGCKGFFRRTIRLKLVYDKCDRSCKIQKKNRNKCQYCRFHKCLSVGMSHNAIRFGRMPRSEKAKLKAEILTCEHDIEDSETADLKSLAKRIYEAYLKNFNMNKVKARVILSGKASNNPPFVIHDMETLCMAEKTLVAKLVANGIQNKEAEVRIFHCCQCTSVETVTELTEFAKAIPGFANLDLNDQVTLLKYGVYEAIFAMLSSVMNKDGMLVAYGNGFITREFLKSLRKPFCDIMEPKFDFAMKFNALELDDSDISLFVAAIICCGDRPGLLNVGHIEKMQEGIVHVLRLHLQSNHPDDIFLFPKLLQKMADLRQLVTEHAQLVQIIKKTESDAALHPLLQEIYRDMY
Chain of Thyroid hormone receptor beta (Homo sapiens) (P10828 whole entry, looked up): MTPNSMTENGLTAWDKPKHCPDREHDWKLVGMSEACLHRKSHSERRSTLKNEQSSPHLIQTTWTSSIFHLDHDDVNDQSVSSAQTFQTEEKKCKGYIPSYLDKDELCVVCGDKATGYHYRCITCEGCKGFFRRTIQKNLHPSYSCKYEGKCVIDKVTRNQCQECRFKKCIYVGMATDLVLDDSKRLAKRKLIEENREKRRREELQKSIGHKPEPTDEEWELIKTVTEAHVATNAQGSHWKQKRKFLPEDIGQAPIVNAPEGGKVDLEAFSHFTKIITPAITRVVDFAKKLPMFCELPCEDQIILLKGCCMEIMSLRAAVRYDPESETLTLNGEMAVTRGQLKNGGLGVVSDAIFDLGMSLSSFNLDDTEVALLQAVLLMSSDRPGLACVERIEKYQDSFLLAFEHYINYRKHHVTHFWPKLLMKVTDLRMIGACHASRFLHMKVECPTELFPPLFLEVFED

As to `COC(=O)c1c(Cl)nn(C)c1S(=O)(=O)NC(=O)Nc1nc(OC)cc(OC)n1`, the Potency entry in test [1], in test [2], in test [5], in [6], in [9] and in [17] was “inactive” in each case. Besides, the max response in test [3] was -24.6%; in test [8] it was -3.44%; in [10] it was -1.74%; in test [11] it was -14.3% (inactive); in [14], 0.0687% (inactive); in test [15] it was -2.6% (inactive). Besides, the results for the max response in test [16] and in test [18] were -3.18% (inactive) and 1.48% (inactive), respectively. For the same compound, the compound was classed as inactive in [4], in [7] and in test [19]. The activation is -2.65% (inactive) in test [12] and -1.75% (inactive) in test [13].

Take `CCSC(=O)N(CC(C)C)CC(C)C`: the Potency result in test [1], in [2], in [20], in [9] and in [17] was “inactive” throughout. The max response in [3] was -16.2%; in test [8], -8.61%; in [10] it was -7.79%; in test [11], -2.54% (inactive); in [14], -0.436% (inactive); in [15], -3.63% (inactive). In addition, the max response in [16] is -1.7% (inactive); in test [18], 2.63% (inactive). The compound was called inactive in [4], in test [7] and in test [19]. The activation in [12] is -0.513% (inactive); in test [13], 0.255% (inactive).

As for `C=Cc1ccc(P(c2ccccc2)c2ccccc2)cc1`, the Potency result in [1], in test [2], in test [5], in [20], in test [9] and in test [17] was “inactive” throughout. Also, the max response in [3] was 16.9%; in test [8] it was -3.97%; in test [10], -0.204%; in test [11], 3.02% (inactive); in [14], -0.0796% (inactive); in test [15] it was -10.4% (inactive). The max response in test [18] is 0.774% (inactive). Also, the compound was classed as inactive in test [4], in test [7] and in [19]. Also, the activation is 0.802% (inactive) in test [12] and 0.447% (inactive) in [13].

As to `CCCCCC1CCC(=O)O1` (stereo not given), the Potency result in [1], in [2], in [20], in [9] and in test [17] was “inactive” throughout. Further, the max response was 31.3% in test [3]; -5.36% in test [8]; -5.89% in test [10]; -1.42% (inactive) in [14]; 1.26% (inactive) in test [15]; -7.91% (inactive) in [16]. Moreover, the max response in test [18] was 2.69% (inactive). The compound was called inactive in test [7] and in [19]. The activation in [12] is -1.34% (inactive).

As for `CCCCN(CCCC)CCCC`, the Potency result in [1], in test [2], in test [6], in test [20], in test [9] and in [17] was “inactive” throughout. Moreover, the max response in [3] is 31.3%; in [8], -9.25%; in test [10], -19.1%; in [11], 2.35% (inactive); in [14], 3.75% (inactive); in test [15], -5.72% (inactive). In addition, the max response is -10.1% (inactive) in test [16] and -4.71% (inactive) in test [18]. For the same compound, the activation in test [12] is -1.19% (inactive); in test [13] it was -2.43% (inactive). Besides, the call in test [19] was inactive.

On to `CCCCCCCCCC(C)=O`, for which the Potency result in test [1], in [2], in test [5], in test [20], in test [9] and in test [17] was “inactive” throughout. Besides, the max response is 26.8% in test [3]; -16.2% in [8]; -6.07% in [10]; -4.81% (inactive) in test [11]; -10.8% (inactive) in [15]; -5.17% (inactive) in test [16]. The max response in [18] is -2.12% (inactive). Besides, the outcome in test [4], in test [7] and in [19] was inactive. The activation in test [12] is 0.316% (inactive); in [13], 0.0383% (inactive).
